A short description of assay [1]: Validation of Assay for Modulators of Lamin A Splicing (AID 1459; active = well fitted curve in the direction sought with a large enough effect in the signal ratio; the % refers to the signal ratio;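 note: cells exposed to compound for two days before reading; 0% is about no effect; ratio rise marks activators and ratio drop marks inhibitors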). The gist of the method:
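Readout: ratio of GFP (500-530 nm) to RFP (575-640 nm) total object intensity by 488 nm laser-scanning cytometry after 48 hrs. Cells were HeLa S3 clones carrying lamin A-EGFP minigene plus DsRed2 viability reporter; vehicle 0.5% DMSO final.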

Assay [2] in a line: qHTS for differential inhibitors of proliferation of Plasmodium falciparum line 7G8 (AID 1815;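 note: parasite growth measured after three days of incubation; plate controls were vehicle wells for no effect and reference inhibitor wells for full effect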). (In general: qHTS replaces the single test concentration by a dilution series.)
Assay [3] can be described thus: qHTS for differential inhibitors of proliferation of Plasmodium falciparum line GB4 (AID 1816).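 Note: potency is the fitted concentration of half-maximal effect; parasite growth measured after 72 h incubation.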 The settings on record: Potency: Plasmodium falciparum GB4 proliferation inhibition.
Assay [4] in a line: qHTS for differential inhibitors of proliferation of Plasmodium falciparum line Dd2 (AID 1882).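 Note: plate controls were DMSO vehicle for no effect and 0.29 µM artemisinin for full effect; nearly all actives have a fitted effect of over 65% in size.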 Particulars: Potency: Plasmodium falciparum Dd2 proliferation inhibition. In short, it runs like this: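 Dd2-infected erythrocytes (0.3% parasitemia, 2.5% hematocrit final) incubated with compound 72 h at 37 C, 5% CO2; lysed with saponin/Triton buffer containing SYBR Green I, incubated overnight in the dark, then read by fluorescence (485/535 nm). Normalized to 0.29 uM artemisinin and DMSO.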

The nature of assay [5]: High Content Imaging Cell-Based qHTS for Inhibitors of the mTORC1 Signaling Pathway in MEF Cells (AID 2667).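 Note: Tsc2-/- p53-/- MEFs stably re-expressing wild-type Tsc2 exposed 24 h; plate controls were DMSO wells for no effect and rapamycin control wells for full effect.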 The gist of the method:
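WT MEFs (Tsc2-/-, p53-/- re-expressing Tsc2), in DMEM + 10% FBS, were treated with compound for 24 h at 37 C. Cells were then fixed and stained for phospho-rpS6 Ser235/236 with propidium iodide as cell count. Values are % positive cells, with thresholds set against rapamycin-treated cells.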

Assay [6] is described as follows: Validation screen for inhibitors of Lassa infection (AID 463096; calls by dose curve; note: % is set by controls: 0 for no effect and ±100 for the full control effect).
Assay [7] deals with DNA polymerase III PolC-type (Bacillus subtilis (strain 168)) (UniProt P13267). Description: qHTS Validation Assay for the Inhibitors of DNA Replication in Gram-Positive Bacteria (AID 485295).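 Note: reconstituted holoenzyme with PolC plus beta clamp SSB and primase; PicoGreen fluorescence of double-stranded DNA made on primed circular M13 template; 0% = DMSO wells and -100% = EDTA-quenched background wells.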 In short, it runs like this:
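PicoGreen fluorescence (ex 480–485/em 535–540 nm) reports dsDNA synthesized on ssM13Gori template with dNTPs/NTPs. Enzyme: holoenzyme rebuilt from purified PolC, beta subunit, SSB and primase. Compound preincubated before substrate addition; RT throughout.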

Assay [8] concerns the target ATP-dependent 6-phosphofructokinase (Trypanosoma brucei brucei) (UniProt O15648). The assay is described as follows: qHTS Validation Assay to Find Inhibitors of T. brucei phosphofructokinase (AID 485368). The settings on record: T. brucei PFK enzyme assay, qHTS 7-point titration; at 57.5 µM (top of the series). In short, it runs like this: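 Enzyme reaction in triethanolamine buffer pH 8.0 with 5 mM MgCl2, 0.01% Tween20 and 0.1% BSA; PFK 1.25 nM, F6P 0.5 mM, ATP 0.1 mM, 45 min RT. ADP quantified by ADP-Glo.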

Assay [9] has as its target Arylsulfatase A (Homo sapiens) (UniProt P15289). Description: qHTS screen for enhancers of Arylsulfatase A (ASA1): LOPAC Validation Assay (AID 720538). Note: 0% is about no effect. In short, it runs like this: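 Read-out: fluorescence at Ex=525/Em=598 nm after 1N NaOH final stop. Patient fibroblasts carrying ASA-I179S had 48h compound exposure, then 14h room-temperature pNCS hydrolysis (0.5mM final) in lysis buffer. Signal increase = enhanced activity.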

The nature of assay [10]: qHTS profiling of the MIPE4 collection as inhibitors of Plasmodium falciparum (3D7) proliferation (AID 743344; call rule not given here;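 note: scaled between DMSO vehicle wells and 0.29 µM artemisinin as full inhibition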). Particulars: P. falciparum 3D7 in erythrocytes, SYBR Green DNA fluorescence, 72 h; at 28.5 µM (top of the series) unless noted. In short, it runs like this: (§1)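 Erythrocytes infected with P. falciparum (0.3% parasitemia, 2.5% hematocrit) incubated with compounds 72 h at 37 C, 5% CO2. Lysis with saponin/Triton buffer containing SYBR Green I, overnight at room temperature in the dark; DNA fluorescence (485/535 nm) normalised to 0.29 uM artemisinin and DMSO.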

Assay [11] in a line: qHTS profiling of the MIPE4 collection as inhibitors of Plasmodium falciparum (DD2) proliferation (AID 743345; call rule not given here). The settings on record: P. falciparum Dd2 in erythrocytes, SYBR Green DNA, 72 h; at 28.5 µM (top of the series) unless noted. In short, it runs like this: as §1
Assay [12] in a line: qHTS profiling of the MIPE4 collection as inhibitors of Plasmodium falciparum (HB3) proliferation (AID 743347; call rule not given here;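 note: plate controls were DMSO vehicle wells for no effect and artemisinin wells for full effect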). Particulars: P. falciparum HB3 in erythrocytes, SYBR Green DNA, 72 h; at 28.5 µM (top of the series) unless noted. In short, it runs like this:
as §1

Assay [13] in a line: qHTS for Inhibitors of the Functional Ribonucleoprotein Complex (vRNP) of Lassa (LASV) Arenavirus: LASV Primary Screen - GLuc reporter signal (AID 1347082; calls by dose curve; tested in HEK293 reporter line; note: % is set by controls: 0 for no effect and ±100 for the full control effect; nearly all actives have a fitted effect of over 60% in size).
Assay [14] can be described thus: qHTS for Inhibitors of the Functional Ribonucleoprotein Complex (vRNP) of Lassa (LASV) Arenavirus: Viability assay - alamar blue signal for LASV Primary Screen (AID 1347083; calls by dose curve; tested in HEK293 reporter line; note: % is set by controls: 0 for no effect and ±100 for the full control effect; nearly all actives have a fitted effect of over 80% in size).
Assay [15] can be described thus: qHTS for Inhibitors of the Functional Ribonucleoprotein Complex (vRNP) of Lymphocytic Choriomeningitis Arenaviruses (LCMV): Viability assay - alamar blue signal for LCMV Primary Screen (AID 1347085; calls by dose curve; tested in HEK293 reporter line; note: % is set by controls: 0 for no effect and ±100 for the full control effect; nearly all actives have a fitted effect of over 80% in size).
Assay [16] concerns the target Nucleoprotein (Lymphocytic choriomeningitis virus (strain Armstrong)) (UniProt P09992). Description: qHTS for Inhibitors of the Functional Ribonucleoprotein Complex (vRNP) of Lymphocytic Choriomeningitis Arenaviruses (LCMV): LCMV Primary Screen - GLuc reporter signal (AID 1347086; calls by dose curve; note: % is set by controls: 0 for no effect and ±100 for the full control effect; nearly all actives have a fitted effect of over 70% in size).
Assay [17] can be described thus: Cytotoxicity counterscreen for inhibitors of SARS-CoV-2 cell entry (AID 1645845; calls by dose curve; note: nearly all actives have a fitted effect of over 50% in size). In short, it runs like this:
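HEK293-ACE2 cells (Expi293F stably expressing human ACE2) seeded overnight, then compound for 1 h plus 48 h at 37C. Viability as ATP content by luminescence; normalized to wells with cells and media-only wells.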
For orientation: Counterscreens check selectivity or assay interference.

A short description of assay [18]: Primary qHTS to identify inhibitors of SARS-CoV-2 cell entry (AID 1645846; calls by dose curve; note: nearly all actives have a fitted effect of over 45% in size). The settings on record: activity change, negative = inhibition: at 57.1 µM (top of the series) unless noted. In short, it runs like this: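 HEK293-ACE2 (Expi293F, stable hACE2), 1500 cells/well, o/n 37C; cpd 23 nL pin, 1 h; MLV-PP w/ SARS-CoV-2-S (Wuhan-Hu-1, Δ19 C-term); 48 h 37C; Bright-Glo luminescence; normalized vs S-PP and bald PP.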

Each structure is given as a SMILES string. Inconclusive results are not listed. Calls of active or inactive are those of the source. Unless noted, calls come from the whole dose curve; as a rule, active = well fitted curve in the direction sought with a large enough effect; inconclusive = small, poorly fitted or top-dose-only effect, or another doubt; inactive = no such curve, though single readings can be large; an effect the other way counts as inactive or inconclusive.

Nucleoprotein (Lymphocytic choriomeningitis virus (strain Armstrong)), sequence (P09992 whole entry, looked up): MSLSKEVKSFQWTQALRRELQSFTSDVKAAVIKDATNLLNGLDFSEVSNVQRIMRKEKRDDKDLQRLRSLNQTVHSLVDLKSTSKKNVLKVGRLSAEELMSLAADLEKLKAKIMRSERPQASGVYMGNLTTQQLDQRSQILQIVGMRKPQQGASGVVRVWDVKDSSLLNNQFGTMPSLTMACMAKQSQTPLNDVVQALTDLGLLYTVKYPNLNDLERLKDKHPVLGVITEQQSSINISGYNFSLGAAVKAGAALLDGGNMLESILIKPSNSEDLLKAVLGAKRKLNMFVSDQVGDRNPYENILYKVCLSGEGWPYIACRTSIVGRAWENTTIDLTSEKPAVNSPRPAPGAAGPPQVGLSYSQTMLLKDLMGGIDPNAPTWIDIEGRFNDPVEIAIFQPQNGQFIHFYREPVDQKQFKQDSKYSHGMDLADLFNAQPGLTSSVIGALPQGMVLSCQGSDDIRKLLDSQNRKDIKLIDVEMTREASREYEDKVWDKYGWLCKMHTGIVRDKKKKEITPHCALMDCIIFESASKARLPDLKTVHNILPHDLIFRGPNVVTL
Arylsulfatase A (Homo sapiens), sequence (P15289 whole entry, looked up): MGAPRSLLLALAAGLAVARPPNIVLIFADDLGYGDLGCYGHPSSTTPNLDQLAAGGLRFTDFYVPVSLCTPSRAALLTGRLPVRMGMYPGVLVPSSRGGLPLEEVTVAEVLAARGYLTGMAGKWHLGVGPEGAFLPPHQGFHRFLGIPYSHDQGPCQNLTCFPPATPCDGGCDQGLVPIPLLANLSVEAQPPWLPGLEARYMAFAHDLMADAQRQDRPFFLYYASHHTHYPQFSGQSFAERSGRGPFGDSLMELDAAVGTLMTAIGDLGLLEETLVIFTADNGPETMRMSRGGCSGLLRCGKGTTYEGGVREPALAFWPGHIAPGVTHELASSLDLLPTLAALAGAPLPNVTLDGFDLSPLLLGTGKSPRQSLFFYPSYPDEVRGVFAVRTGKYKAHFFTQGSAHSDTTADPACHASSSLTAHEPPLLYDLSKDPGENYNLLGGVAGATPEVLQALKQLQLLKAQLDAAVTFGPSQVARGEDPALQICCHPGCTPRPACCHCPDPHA
DNA polymerase III PolC-type (Bacillus subtilis (strain 168)), sequence (P13267 whole entry, looked up): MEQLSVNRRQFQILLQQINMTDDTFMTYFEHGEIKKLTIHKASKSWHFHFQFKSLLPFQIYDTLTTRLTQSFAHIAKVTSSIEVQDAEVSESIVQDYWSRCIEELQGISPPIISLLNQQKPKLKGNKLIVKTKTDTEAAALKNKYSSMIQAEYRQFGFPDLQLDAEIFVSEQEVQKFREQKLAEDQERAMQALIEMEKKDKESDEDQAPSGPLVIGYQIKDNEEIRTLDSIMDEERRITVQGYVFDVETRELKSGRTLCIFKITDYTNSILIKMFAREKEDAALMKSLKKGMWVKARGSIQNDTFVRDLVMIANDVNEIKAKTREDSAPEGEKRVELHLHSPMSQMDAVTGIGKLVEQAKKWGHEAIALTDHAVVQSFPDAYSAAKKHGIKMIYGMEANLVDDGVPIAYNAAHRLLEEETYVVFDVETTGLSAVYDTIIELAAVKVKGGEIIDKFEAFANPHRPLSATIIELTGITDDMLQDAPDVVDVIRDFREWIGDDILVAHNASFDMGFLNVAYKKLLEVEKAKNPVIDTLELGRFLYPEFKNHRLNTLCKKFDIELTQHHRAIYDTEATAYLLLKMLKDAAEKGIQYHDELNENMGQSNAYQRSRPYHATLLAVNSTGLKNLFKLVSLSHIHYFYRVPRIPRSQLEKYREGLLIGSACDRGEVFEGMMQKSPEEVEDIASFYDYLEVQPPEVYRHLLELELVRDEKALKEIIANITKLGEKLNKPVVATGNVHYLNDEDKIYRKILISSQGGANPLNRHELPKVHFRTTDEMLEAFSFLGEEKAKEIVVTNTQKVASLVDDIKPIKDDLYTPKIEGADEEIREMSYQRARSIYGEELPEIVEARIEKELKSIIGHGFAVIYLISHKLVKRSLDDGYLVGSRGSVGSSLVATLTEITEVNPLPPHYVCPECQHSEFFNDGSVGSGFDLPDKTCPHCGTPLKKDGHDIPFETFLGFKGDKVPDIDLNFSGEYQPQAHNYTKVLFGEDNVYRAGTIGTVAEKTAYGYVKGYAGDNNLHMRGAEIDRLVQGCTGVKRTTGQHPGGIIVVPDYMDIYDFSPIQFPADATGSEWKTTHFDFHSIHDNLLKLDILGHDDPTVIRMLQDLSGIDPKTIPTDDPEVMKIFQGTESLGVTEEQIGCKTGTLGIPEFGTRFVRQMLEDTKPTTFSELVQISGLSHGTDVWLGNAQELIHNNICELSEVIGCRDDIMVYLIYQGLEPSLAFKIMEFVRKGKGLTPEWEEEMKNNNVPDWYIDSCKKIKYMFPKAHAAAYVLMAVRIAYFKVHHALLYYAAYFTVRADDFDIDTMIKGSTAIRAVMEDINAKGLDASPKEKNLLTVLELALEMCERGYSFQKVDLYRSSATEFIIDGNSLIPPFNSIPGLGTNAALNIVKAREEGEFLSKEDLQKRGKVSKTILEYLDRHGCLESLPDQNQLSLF
ATP-dependent 6-phosphofructokinase (Trypanosoma brucei brucei), sequence (O15648 whole entry, looked up): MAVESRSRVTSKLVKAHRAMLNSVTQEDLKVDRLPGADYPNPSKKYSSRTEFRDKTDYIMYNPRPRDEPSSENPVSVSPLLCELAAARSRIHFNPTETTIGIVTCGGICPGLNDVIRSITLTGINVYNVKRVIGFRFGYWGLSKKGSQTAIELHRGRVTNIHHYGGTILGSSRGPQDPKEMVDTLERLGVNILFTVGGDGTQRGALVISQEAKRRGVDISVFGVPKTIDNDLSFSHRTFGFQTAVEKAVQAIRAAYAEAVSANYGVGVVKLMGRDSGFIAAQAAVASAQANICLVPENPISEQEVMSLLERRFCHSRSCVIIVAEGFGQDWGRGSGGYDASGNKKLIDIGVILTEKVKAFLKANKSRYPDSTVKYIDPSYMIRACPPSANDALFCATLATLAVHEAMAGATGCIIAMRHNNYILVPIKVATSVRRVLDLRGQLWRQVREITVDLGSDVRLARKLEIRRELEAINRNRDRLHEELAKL

Take `CN1C2CCC1CC(OC(=O)C(CO)c1ccccc1)C2` (stereo not drawn): the molecule was called inactive in assay [1] and in assay [8]. For the same molecule, the Potency entry in assay [2], in assay [4], in assay [5], in assay [6], in assay [7] and in [9] was “inactive” throughout. The Potency result in assay [13], in assay [14], in assay [15], in [16] and in assay [17] was “inactive” in each case. Besides, the Potency in assay [3] is 8.91 µM (active). For the same molecule, in assay [10], the parasite growth, % of DMSO control stood at 88.6%. In assay [11], this molecule registered a parasite growth remaining, % of DMSO control (lower = more inhibition) of 94.5%. The growth, % of control in [12] is 108%. The activity change, negative = inhibition in assay [18] is -16.5%.
